Data taken from PubChem BioAssay AID1159580 (chemical genetic matrix, 2015).
Screen size: about 5,500 compounds; about 2,000 (36%) were called active. Inconclusive results (about 18%) are left out. Rule as the data show it: active = normalized growth mostly below about 0.91 (no sharp cut-off); inconclusive = no clear call, values can overlap the other calls; inactive = mostly above about 0.92. This is one part of the list.

Test: chemical genetic growth profiling, strain panel (AID 1159580);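 also: tested at 20 µM; growth read once vehicle control cultures reached saturation at 30 °C; 1 = growth at the plate median or of vehicle wells; lower values mean less growth of the strain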
Settings: growth OD
[1] = S. cerevisiae deletion strains, locus YAL013W, strain DEP1, stronger effect = lower value
[2] = S. cerevisiae deletion strains, locus YBR229C, strain ROT2, stronger effect = lower value
[3] = S. cerevisiae deletion strains, locus YDL101C, strain DUN1, stronger effect = lower value
[4] = S. cerevisiae deletion strains, locus YDR150W, strain NUM1, stronger effect = lower value
[5] = S. cerevisiae deletion strains, locus YEL061C, strain CIN8, stronger effect = lower value
[6] = S. cerevisiae deletion strains, locus YGR078C, strain PAC10, stronger effect = lower value
[7] = S. cerevisiae deletion strains, locus YHR030C, strain SLT2, stronger effect = lower value
[8] = S. cerevisiae deletion strains, locus YHR087W, strain rtc3, stronger effect = lower value
[9] = S. cerevisiae deletion strains, locus YJR043C, strain POL32, stronger effect = lower value
[10] = S. cerevisiae deletion strains, locus YJR075W, strain HOC1, stronger effect = lower value
[11] = S. cerevisiae deletion strains, locus YLR039C, strain RIC1, stronger effect = lower value
[12] = S. cerevisiae deletion strains, locus YLR058C, strain SHM2 (second series), stronger effect = lower value
[13] = S. cerevisiae deletion strains, locus YLR085C, strain ARP6, stronger effect = lower value
[14] = S. cerevisiae deletion strains, locus YLR262C, strain YPT6, stronger effect = lower value
[15] = S. cerevisiae deletion strains, locus YML094W, strain GIM5, stronger effect = lower value
[16] = S. cerevisiae deletion strains, locus YMR219W, strain ESC1, stronger effect = lower value
[17] = S. cerevisiae deletion strains, locus YMR263W, strain SAP30, stronger effect = lower value
[18] = S. cerevisiae deletion strains, locus YMR307W, strain GAS1, stronger effect = lower value
[19] = S. cerevisiae deletion strains, locus YNL128W, strain TEP1, stronger effect = lower value
[20] = S. cerevisiae deletion strains, locus YNL153C, strain GIM3, stronger effect = lower value
[21] = S. cerevisiae deletion strains, locus YNL298W, strain CLA4 (second series), stronger effect = lower value
[22] = S. cerevisiae deletion strains, locus YNL322C, strain KRE1, stronger effect = lower value
[23] = S. cerevisiae deletion strains, locus YNR030W, strain Alg12, stronger effect = lower value
[24] = S. cerevisiae deletion strains, locus YPL055C, strain LGE1, stronger effect = lower value
[25] = S. cerevisiae deletion strains, locus YPL241C, strain CIN2, stronger effect = lower value
[26] = S. cerevisiae deletion strains, locus YPR135W, strain CTF4, stronger effect = lower value
[27] = S. cerevisiae deletion strains, locus YKL190W, strain CNB1, stronger effect = lower value
[28] = S. cerevisiae deletion strains, locus YOL006C, strain TOP1, stronger effect = lower value
[29] = S. cerevisiae strains, strain wild type, stronger effect = lower value

Measured: normalized growth

COc1cc(/C=C2/SC(=S)NC2=O)cc(OC)c1OC
inactive: [4] 0.897 | [5] 0.977 | [7] 0.87 | [8] 0.911 | [9] 0.948 | [13] 0.845 | [15] 0.969 | [18] 0.887 | [19] 0.977 | [21] 0.912 | [23] 0.922 | [24] 0.881 | [25] 0.885 | [26] 0.809
active: [1] 0.915 | [2] 0.894 | [3] 0.865 | [6] 0.877 | [10] 0.822 | [11] 0.725 | [12] 0.919 | [14] 0.73 | [16] 0.926 | [17] 0.901 | [20] 0.92 | [22] 0.926

COc1cc(/C=C2/N=C(c3ccccc3I)OC2=O)cc(OC)c1OC
inactive: [1] 1 | [2] 1.01 | S. cerevisiae deletion strains, locus YCL061C, strain MRC1, stronger effect = lower value 1.01 | [3] 1.03 | [4] 0.888 | [5] 0.984 | [6] 1 | S. cerevisiae deletion strains, locus YGR229C, strain SMI1, stronger effect = lower value 0.981 | [7] 0.956 | [8] 1.01 | [9] 1 | [10] 1.01 | [27] 0.995 | [11] 0.964 | [12] 0.996 | [13] 1.01 | [14] 0.947 | [15] 1.02 | [16] 1 | [17] 1 | [18] 0.961 | [20] 1.01 | [21] 1.01 | [22] 0.994 | [23] 0.982 | [28] 0.998 | [24] 1.12 | [25] 0.967 | [26] 0.903 | [29] 0.989

COc1cc(/C=C/C=O)cc(OC)c1OC
inactive: [1] 1.03 | S. cerevisiae deletion strains, locus YBR021W, strain FUR4, stronger effect = lower value 1.01 | [2] 1.01 | S. cerevisiae deletion strains, locus YCL029C, strain bik1, stronger effect = lower value 1.03 | S. cerevisiae deletion strains, locus YDL035C, strain GPR1, stronger effect = lower value 1.04 | S. cerevisiae deletion strains, locus YDL074C, strain BRE1, stronger effect = lower value 1.07 | [3] 1.02 | S. cerevisiae deletion strains, locus YDL185W, strain tfp1, stronger effect = lower value 1 | S. cerevisiae deletion strains, locus YDL192W, strain arf1, stronger effect = lower value 1.02 | S. cerevisiae deletion strains, locus YDR101C, strain arx1, stronger effect = lower value 1.02 | S. cerevisiae deletion strains, locus YDR162C, strain NBP2, stronger effect = lower value 1.07 | S. cerevisiae deletion strains, locus YDR318W, strain mcm21, stronger effect = lower value 1.03 | S. cerevisiae deletion strains, locus YDR388W, stronger effect = lower value 1.01 | S. cerevisiae deletion strains, locus YDR502C, strain sam2, stronger effect = lower value 1.02 | S. cerevisiae deletion strains, locus YER110C, stronger effect = lower value 1 | S. cerevisiae deletion strains, locus YER155C, strain BEM2, stronger effect = lower value 1.02 | S. cerevisiae deletion strains, locus YER167W, strain BCK2, stronger effect = lower value 1.02 | S. cerevisiae deletion strains, locus YGL078C, strain dbp3, stronger effect = lower value 1.01 | S. cerevisiae deletion strains, locus YGL086W, strain mad1, stronger effect = lower value 1.02 | S. cerevisiae deletion strains, locus YGL248W, strain PDE1, stronger effect = lower value 1.04 | [6] 1.04 | S. cerevisiae deletion strains, locus YGR135W, strain pre9, stronger effect = lower value 0.998 | S. cerevisiae deletion strains, locus YGR252W, strain gcn5, stronger effect = lower value 1.03 | S. cerevisiae deletion strains, locus YHR079C, strain IRE1 (second series), stronger effect = lower value 1 | S. cerevisiae deletion strains, locus YHR094C, strain hxt1, stronger effect = lower value 0.995 | S. cerevisiae deletion strains, locus YHR129C, strain ARP1, stronger effect = lower value 1.02 | S. cerevisiae deletion strains, locus YHR200W, strain rpn10, stronger effect = lower value 1.01 | S. cerevisiae deletion strains, locus YIL066C, strain RNR3, stronger effect = lower value 1.02 | S. cerevisiae deletion strains, locus YIL073C, strain SPO22, stronger effect = lower value 1.06 | S. cerevisiae deletion strains, locus YIL125W, strain kgd1, stronger effect = lower value 1 | S. cerevisiae deletion strains, locus YIR030C, strain dcg1, stronger effect = lower value 1.01 | S. cerevisiae deletion strains, locus YJL095W, strain BCK1, stronger effect = lower value 1.06 | S. cerevisiae deletion strains, locus YJL134W, strain LCB3, stronger effect = lower value 1.01 | S. cerevisiae deletion strains, locus YJL168C, strain set2, stronger effect = lower value 0.997 | S. cerevisiae deletion strains, locus YJL187C, strain SWE1 (second series), stronger effect = lower value 1.04 | [9] 1.06 | S. cerevisiae deletion strains, locus YKL009W, strain mrt4, stronger effect = lower value 1.01 | S. cerevisiae deletion strains, locus YKL068W, stronger effect = lower value 0.994 | S. cerevisiae deletion strains, locus YKL085W, strain MDH1 (second series), stronger effect = lower value 1.01 | S. cerevisiae deletion strains, locus YKL085W, strain MDH1, stronger effect = lower value 1.01 | [27] 1.01 | S. cerevisiae deletion strains, locus YKR001C, strain vps1, stronger effect = lower value 1.07 | [11] 1.14 | S. cerevisiae deletion strains, locus YLR058C, strain SHM2, stronger effect = lower value 1.03 | S. cerevisiae deletion strains, locus YLR102C, strain apc9, stronger effect = lower value 0.999 | [14] 1.13 | S. cerevisiae deletion strains, locus YLR268W, strain sec22, stronger effect = lower value 1.03 | S. cerevisiae deletion strains, locus YLR342W, strain FKS1 (second series), stronger effect = lower value 1.09 | S. cerevisiae deletion strains, locus YLR371W, strain rom2, stronger effect = lower value 0.991 | S. cerevisiae deletion strains, locus YLR418C, strain cdc73, stronger effect = lower value 1.02 | S. cerevisiae deletion strains, locus YML016C, strain PPZ1, stronger effect = lower value 1.02 | S. cerevisiae deletion strains, locus YML032C, strain rad52, stronger effect = lower value 1.03 | S. cerevisiae deletion strains, locus YML124C, strain tub3, stronger effect = lower value 0.996 | S. cerevisiae deletion strains, locus YMR078C, strain ctf18, stronger effect = lower value 0.994 | S. cerevisiae deletion strains, locus YMR223W, strain ubp8, stronger effect = lower value 1.01 | [17] 1.03 | [18] 1.06 | S. cerevisiae deletion strains, locus YNL067W, strain RPL9B, stronger effect = lower value 1.03 | [19] 1.03 | S. cerevisiae deletion strains, locus YNL233W, strain BNI4, stronger effect = lower value 1.04 | S. cerevisiae deletion strains, locus YNL250W, strain rad50, stronger effect = lower value 1 | S. cerevisiae deletion strains, locus YNL271C, strain bni1, stronger effect = lower value 1 | S. cerevisiae deletion strains, locus YNL298W, strain CLA4, stronger effect = lower value 0.995 | S. cerevisiae deletion strains, locus YNL307C, strain MCK1, stronger effect = lower value 1 | S. cerevisiae deletion strains, locus YNR052C, strain pop2, stronger effect = lower value 1 | [28] 1.22 | S. cerevisiae deletion strains, locus YOL012C, strain htz1 0.967 | S. cerevisiae deletion strains, locus YOL147C, strain pex11, stronger effect = lower value 1.01 | S. cerevisiae deletion strains, locus YOR061W, strain CKA2, stronger effect = lower value 1.04 | S. cerevisiae deletion strains, locus YOR069W, strain VPS5, stronger effect = lower value 1.01 | S. cerevisiae deletion strains, locus YOR136W, strain idh2, stronger effect = lower value 1.01 | S. cerevisiae deletion strains, locus YOR144C, strain elg1, stronger effect = lower value 0.998 | S. cerevisiae deletion strains, locus YOR184W, strain ser1, stronger effect = lower value 1.07 | S. cerevisiae deletion strains, locus YOR316C, strain cot1, stronger effect = lower value 0.988 | [24] 1.08 | [25] 1.01 | S. cerevisiae deletion strains, locus YPR119W, strain clb2, stronger effect = lower value 0.995 | S. cerevisiae deletion strains, locus YPR141C, strain kar3, stronger effect = lower value 1 | S. cerevisiae deletion strains, locus YPR163C, strain tif3, stronger effect = lower value 1.02 | S. cerevisiae deletion strains, locus YPR167C, strain met16, stronger effect = lower value 1.01 | S. cerevisiae deletion strains, strain wtn01, stronger effect = lower value 1.03 | [29] 1.05
